Test results taken from the supplement of paper PMC6555819.

Tests used:
Assay in all cases: PBM binding z-score (relative to random genomic background probes); higher = stronger binding; sequences stand for … in GC…GCGATTGACAGCGTAGAATGAAGG
[1] = tested on: FXR:RXRa (NR concentration 270 nM, RXRa partner concentration 90 nM)
Outline: (§1)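 Scanned fluorescence from custom Agilent 4×180K protein-binding microarrays was regression-normalized. Binding z-scores use random background probes as reference. Ligand-free nuclear receptor dimers were incubated on the arrays for 1 h and detected with antibodies against each partner (one per run).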

[2] = tested on: LXRa:RXRa (NR concentration 270 nM, RXRa partner concentration 90 nM)
Outline: as §1

[3] = tested on: LXRa homodimer (NR concentration 270 nM)
Outline: as §1

[4] = tested on: LXRb:RXRa (NR concentration 270 nM, RXRa partner concentration 90 nM)
Outline: as §1

[5] = tested on: LXRb homodimer (NR concentration 270 nM)
Outline: as §1

[6] = tested on: PPARa:RXRa (NR concentration 270 nM, RXRa partner concentration 90 nM)
Outline: as §1

[7] = tested on: PPARg:RXRa (NR concentration 180 nM, RXRa partner concentration 90 nM)
Outline: as §1

[8] = tested on: PPARg:RXRa 270nM:90nM, anti-RXR (NR concentration 270 nM, RXRa partner concentration 90 nM)
Outline: as §1

[9] = tested on: PPARg:RXRa 30nM:10nM, anti-RXR (NR concentration 30 nM, RXRa partner concentration 10 nM)
Outline: as §1

[10] = tested on: PPARg:RXRa 90nM:30nM, anti-RXR (NR concentration 90 nM, RXRa partner concentration 30 nM)
Outline: as §1

Sequence	PBM binding z-score [1]	PBM binding z-score [2]	PBM binding z-score [3]	PBM binding z-score [4]	PBM binding z-score [5]	PBM binding z-score [6]	PBM binding z-score [7]	PBM binding z-score [8]	PBM binding z-score [9]	PBM binding z-score [10]
GCTCGGAAGACAAGGTCAGAGCTTTGTCCGTAGA	1.01	1.26	-0.528	0.906	-1.34	1.97	0.0442	0.519	-0.417	0.239
CCTAGCAGGCCAATCTGAGTCACTCAAGGCTTGA	-0.524	-0.573	-0.759	-0.644	-0.64	-0.513	-0.183	-0.961	-0.966	-1.25
CCTAGCAGGCGAATCTGGGTCACTCAAGGCTTGA	0.211	0.262	-0.449	0.236	-0.934	3.11	2.47	2.62	-0.139	1.64
CCAGACAGGTGAGAAGGTAACGCAGCCTCGATTA	-0.0305	0.0782	-0.18	0.115	-0.496	0.743	0.809	0.998	-0.268	0.809
TAGGCTAGGTCATTGGGCCAGTATAGTACGCATC	4	2.77	0.321	1.87	0.37	3.73	3.73	3.76	0.966	2.24
CGTCCAAGGTCAAGGTCAGCGAAAGAGACTCGAA	7.53	5.5	1.11	4.65	0.78	5.89	6.76	6.42	3.23	5.28
CCTATTAGTTGACCATAAGGGCTACCGAAGCTCG	0.118	0.0436	0.338	0.131	0.649	-0.0868	0.355	0.0189	0.219	0.0475
CGAACTAGGTCATTGTCAGGACAGTGAATAGTAA	3.91	3.08	0.611	1.99	0.0511	4.67	7.44	6.43	4.07	5.88
TCTGCTAGGTCAACGCTGGTCAGCTAATCTGCTA	3.47	3.1	-0.234	1.74	-0.356	3.27	2.09	3.24	1.85	2.54
TCTTGTAGATCAATAGAGTTTAAGAAAGTGCGCT	0.426	0.959	0.0611	0.0999	-0.184	0.514	-0.0887	1	2.5	1.99
CGAACTAGGTCATTGATAGGACAGTGAATAGTAA	3.4	2.63	0.471	1.82	-0.194	4.38	7.14	5.99	3.25	5.56
ATCTCTAGGTAATCAAGTTCAGTGAATGCCGAAC	0.473	1.01	1.61	0.658	0.711	1.01	0.317	1.19	0.611	1.19
CAAACTAGGTCAAGAGCTCAAAGTCCGCTTCCCG	3.7	2.48	0.129	1.63	0.0048	4.61	7.37	6.8	4.34	6.56
TCGAGTAGGTTAGTCGGCGCATTCAGCCAACATA	-0.102	-0.169	-0.745	-0.439	-1.53	0.0972	-0.358	0.362	0.699	0.562
CCTACTGGGCGATCAGGTCATTGATATCAACGTT	0.953	0.548	0.541	0.798	-0.539	1.44	0.524	1.26	0.0672	0.741
CCGACTGTGGCAAAGGTTACCATACTCAGTACGA	0.857	1.38	0.228	1.73	-0.558	4.03	8.41	7.91	6.78	8.43
CCGAGTAGGTTGTGGGGCATTCAGGCAACGGTGA	-0.145	-0.118	0.0165	0.178	-0.163	0.496	0.169	1.61	-0.549	0.776
CCTACTGGGCCAAAGGTCATTGAATCCAATGCTC	4.76	5.09	3.62	4.91	0.849	6.45	11.2	9.74	10.1	10.8
CCTAGCAGGCCACTCTGGGTCACTCAAGGCTTGA	1.22	4.55	0.221	1.91	-0.897	2.33	0.363	0.663	-0.56	0.0943
TTACCAAGGTGAGCTTAGGTCGTTGATCCAACTC	0.558	0.409	-0.684	0.122	-1.23	1.05	-0.0698	0.725	-0.0893	0.244
CGAACTAGGTCATCGACAGGACAGTGAATAGTAA	3.83	2.6	0.8	2.02	-0.0443	4.87	8.03	6.6	3.86	5.7
ATCGAAAGGTCGAATGTGAGTATACCCACCCGAA	4.89	4.01	0.69	3.19	1.37	4.5	2.9	3.02	1.25	1.97
TAGCCGAGGTCATGGGCCAGTATACCACGCGAAC	7.63	5.96	0.925	4.99	0.79	6.28	7.45	7.21	3.43	5.67
CTCGAAAGATCGTGCTCAGGTGAGTATACCAAAC	-0.102	-0.388	-0.396	-0.276	-0.402	-0.384	-0.161	-0.399	-0.236	-0.424
CAAACTAAGTCAAAGGTCAAAGTCGAGCCAACCA	6.46	6.42	5.19	6.08	2.84	6.84	11.4	10.3	11.8	12.2

Sequence	PBM binding z-score [1]	PBM binding z-score [2]	PBM binding z-score [3]	PBM binding z-score [4]	PBM binding z-score [5]	PBM binding z-score [6]	PBM binding z-score [7]	PBM binding z-score [8]	PBM binding z-score [9]	PBM binding z-score [10]
TAGCCTAGGTCATTGGGCCTGTATAGTACGCATC	4.24	3.47	0.96	2.39	-0.0318	3.52	2.18	2.86	0.506	1.59
TAGCCTAGGTCAGATCGGGCCACTATACGCTATA	2.45	1.34	-0.308	0.919	-0.028	1.65	0.925	0.87	-0.128	0.49
CCTACTGGGCCAAAATGGTCATTGATGCCGATAA	-0.236	-0.291	-0.317	-0.55	-0.875	0.318	0.666	0.897	-0.124	0.804
TCGAGTAGGTTAGGAGCATTCAGAATGGCGTCGA	-0.126	-0.0909	-0.756	-0.438	-1.39	0.24	0.0725	0.668	0.928	0.741
TAGCCTAGGTCATGGGCCAGAATACCACGCGAAC	4.31	3.48	0.271	2.33	-0.281	4.2	3.64	3.63	0.806	2.68
GCTATTAGTTGAAAGGGAAACCGAATGATTCTCG	-0.0917	-0.171	0.0809	-0.236	-0.289	0.000801	0.567	1.6	0.38	1.25
CCTTACGGGTCACTGACAGGTTGTAGCATTTGGA	5.1	3.61	0.156	3.17	-0.356	4.93	4.26	4.06	0.971	2.97
AGAATGAGGTTATACGTAGATCGGGGAAGAAAGT	2.27	2	0.119	1.96	0.366	3.29	1.84	2.15	0.629	1.49
CAAACTAGGTCACCGGAAGGTCAAAATCCGCATG	5.79	5.77	4.45	5.33	1.71	6.21	9.82	7.79	5.96	7.63
CAACCAAGGTGAACAAGGTCGTTGATTACTATTC	1.58	1.48	0.275	2.09	-0.212	2.67	1.33	1.41	0.118	0.789
AGAATGACGTTACCAAAGATCAGGGAAACGCTTG	-0.187	-0.0658	-0.236	-0.336	-0.144	-0.289	0.77	0.125	0.189	0.17
GCTCCTAGGTCAGGTTGGTCAGCTAACGGGTACG	1.88	1.13	0.0623	1.09	0.0222	2.12	0.889	1.34	-0.42	0.479
CCTACGGGGCCATCAGGTCATTGATATCAACGTT	2.38	1.72	0.922	1.91	-0.245	2.46	1.25	1.88	0.224	0.958
CGTCCAAGGTCAGAGAGGTCAATGAATGCCGAGT	6.53	5.92	4.51	5.64	0.884	5.36	3.79	4.67	1.52	3.58
AATGCAGGGTCATCGTAGGCCAGAGTACGCACAG	7.22	6.03	1.22	4.54	-0.0477	5.97	6.45	5.75	2.6	4.62
ATCTCTAGGTAAAAGTTCAGTAAATCCCGAGGAT	0.994	1.49	1.5	1.29	1.31	4.43	7.76	7.37	6.62	8.13
TCGAGTGGGTTAGGGGCATTCAGAATGGCGTCGA	0.437	0.401	0.0912	1.41	0.759	1.46	0.402	1.73	0.9	1.31
CGTCCAAGGTCAAGGTCAGTGCAAGAGACTCGAA	7.47	5.77	1.19	4.77	0.528	5.84	6.07	6.18	2.4	5.09
CGTCAAAGTTCAACTAAGATAACGTAAAGCACGC	6.92	6.3	4.03	4.14	2.68	5	4.94	5.19	2.56	4.27
CTACCAAGGTGCACAAGGTCGTTGATTACTATTC	0.933	1.22	0.723	1.74	-0.173	1.69	0.548	0.538	-0.186	0.246
CCTTACGGGTCACTTCAGGTTATAGCATCGGAGT	5.1	7.75	2.3	5.47	0.687	4.36	3.23	3.7	1.22	2.2
CCTATTAGTTGACCATAAGGTCAACCGAAGCTCG	4.88	4	3.35	3.83	1.73	4.06	1.48	3.02	1.42	2.61
GATACAGGGTTAGCTAGAGGCCAGAGTATGGAAA	0.0111	0.711	-0.451	0.181	-0.961	0.87	0.379	0.0848	-0.37	-0.205
TGAATGAGGTTATACGATCAGGGAACGTTGCAAA	1.76	1.37	-0.238	1.05	-0.18	2.91	1.33	1.79	0.555	1.1
